The text below walks through data of PubChem BioAssay (NCI).

The panel holds about 79,000 compounds, 15% with a hit somewhere; the sample as a whole holds those more often. Unmarked numbers belong to inactive results. Active and inactive are the calls of the source. No stated cut-off is given here; in the data, active means growth inhibition above about 70%; inactive means the rest.

Assay [1] in a line: NCI Yeast Anticancer Drug Screen. Data for the rad50 strain (AID 155).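 Further: 0% = growth of vehicle-only cultures of the same strain.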 The settings on record: S. cerevisiae rad50 strain growth inhibition; at 50.0 µM; hits give high values. The essentials:
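Readout: growth inhibition relative to vehicle-treated cultures. Compound exposure was carried out in a genetically defined yeast strain deficient in DNA damage repair.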

Assay [2] can be described thus: NCI Yeast Anticancer Drug Screen. Data for the mec2-1 strain (AID 157). The settings on record: S. cerevisiae mec2-1 strain, at 50.0 µM, hits give high values. In outline: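 Strain: mec2-1 (DNA repair/cell cycle alteration). Compound exposure, then growth measured; inhibition expressed relative to vehicle.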
Assay [3] is described as follows: NCI Yeast Anticancer Drug Screen. Data for the sgs1 mgt1 strain (AID 161).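 Further: 0% = growth of cultures given vehicle only.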 As to conditions: S. cerevisiae sgs1 mgt1 strain, at 50.0 µM, hits give high values. In outline: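 Mutant yeast exposed to compound; growth scored against vehicle-only wells.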
Assay [4] can be described thus: NCI Yeast Anticancer Drug Screen. Data for the cln2 rad14 strain (AID 165).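 Further: 0% = growth equal to vehicle treated cultures.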 As to conditions: S. cerevisiae cln2 rad14 strain, at 50.0 µM, hits give high values. The essentials:
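Compounds are applied to the cln2 rad14 yeast strain, and growth is then compared with that of vehicle-treated cultures to give inhibition.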

Assay [5] is described as follows: NCI Yeast Anticancer Drug Screen. Data for the bub3 strain (AID 167). As to conditions: S. cerevisiae bub3 mutant strain, at 50.0 µM, hits give high values. In outline: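 Readout: yeast growth inhibition, expressed relative to vehicle-only wells. The test organism is a mutant strain from a panel with lesions in DNA repair or checkpoint genes.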
Assay [6] is described as follows: NCI Yeast Anticancer Drug Screen. Data for the mlh1 rad18 strain (AID 175). As to conditions: S. cerevisiae mlh1 rad18 strain growth inhibition; at 50.0 µM; hits give high values. In outline: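 Read-out is yeast growth inhibition, calculated against vehicle-only controls. The compound was applied to a strain engineered with DNA damage repair alterations.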

`O=C(C[n+]1ccncc1)c1cccc([N+](=O)[O-])c1`: the growth inhibition is 0.5% in assay [1]; -1.95% in assay [2]; 9.15% in assay [3]; 8.35% in assay [4]; 7.65% in assay [5]; 27.4% in assay [6].

For the compound `Cc1ccc2cc(CCCC(=O)O)ccc2c1`, the growth inhibition was 43.4% in assay [1]; 25.8% in assay [2]; 38.7% in assay [3]; 31.6% in assay [4]; 40.9% in assay [5]; 24.9% in assay [6].

With `O=C1CCC(N2C(=O)C3C4CCC(CC4)C3C2=O)C(=O)N1` (stereo unspecified), the growth inhibition is 2.75% in assay [1]; -12.9% in assay [2]; -14.9% in assay [3]; -1.65% in assay [4]; -2.65% in assay [5]; -16.2% in assay [6].

Take `C=CCOC(=O)CC(=O)OCC=C`: the growth inhibition is 0.6% in assay [1]; 1.7% in assay [2]; 0.35% in assay [3]; -4% in assay [4]; 3.05% in assay [5]; -5.9% in assay [6].

Take `Cc1cc(=O)[nH]c2ccc(Cc3ccc(Cl)cc3)cc12`: the growth inhibition is 12.8% in assay [1]; 1.75% in assay [2]; 4.9% in assay [3]; 7.6% in assay [4]; 3.1% in assay [5]; 1.65% in assay [6].

Turning to `Nc1cc(Cl)c(I)c(Cl)c1`, the growth inhibition is -4.5% in assay [1]; -29.6% in assay [2]; 5.05% in assay [3]; 10.2% in assay [4]; -2.15% in assay [5]; 14.4% in assay [6].

For `COc1ccc2c3c([nH]c2c1)C(C)N(S(=O)(=O)c1ccccc1)CC3` (stereo unspecified), the growth inhibition in assay [1] was -8.1%; in assay [2], -0.9%; in assay [3], -2.65%; in assay [4], -4.9%; in assay [5], 8.45%; in assay [6], 5.7%.

As to `CC1=CC(=O)C2=C(C)CCC3C(C)C(=O)OC3C12` (stereo unspecified), the growth inhibition is -4.2% in assay [1]; -9.85% in assay [2]; -6.75% in assay [3]; 10.8% in assay [4]; -3.55% in assay [5]; -60.7% in assay [6].

As for `O=C1CC(c2ccccc2)OC(c2ccccc2Cl)C1` (stereo unspecified), the growth inhibition in assay [1] was -1.25%; in assay [2], -8.35%; in assay [3], -39.5%; in assay [4], -20.7%; in assay [5], -5.85%; in assay [6], 9.1%.

`Cc1ccc(Oc2ccc(C(=O)c3cccc(C(=O)c4ccc(Oc5ccc(C)cc5)cc4)n3)cc2)cc1`: the growth inhibition was -18.6% in assay [1]; 2.05% in assay [2]; -38.2% in assay [3]; -28.2% in assay [4]; -15.3% in assay [5]; -24.9% in assay [6].

Take `O=C(Nc1ccccn1)OCCCl`: the growth inhibition in assay [1] is -1.6%; in assay [2], 0.6%; in assay [3], 4.35%; in assay [4] it was 10.1%; in assay [5], -28.2%; in assay [6] it was 7.1%.

Consider `CC(=O)c1ccc2c(Br)ccc3c2c1CC3`, for which the growth inhibition was 12.3% in assay [1]; 10.3% in assay [2]; 4.25% in assay [3]; 10.4% in assay [4]; 16.1% in assay [5]; 9.55% in assay [6].

For `CC(=O)OC1COC(N2C(=O)C(=O)c3ccccc32)C(OC(C)=O)C1OC(C)=O` (stereo unspecified), the growth inhibition in assay [1] is 13.1%; in assay [2], 19.4%; in assay [3], -1.5%; in assay [4] it was -22.4%; in assay [5], 9.05%; in assay [6] it was 19.1%.

Regarding `CN(C)CCC(N)(P(=O)([O-])[O-])P(=O)([O-])[O-].N.N.[Pt+2]`, the growth inhibition in assay [1] was -24.5%; in assay [2], 2.2%; in assay [3], 3.15%; in assay [4], 12.9%; in assay [5] it was 12.3%; in assay [6] it was 3.95%.

For `NCCCCC(N)C(=O)O.[Cu+2]` (stereo unspecified), the growth inhibition was -13.6% in assay [1]; 3.95% in assay [2]; -4.9% in assay [3]; -6% in assay [4]; -11.8% in assay [5]; -22.8% in assay [6].

For the compound `CN1NC(=O)SC(=O)c2ccccc2C1=O`, the growth inhibition was -16.4% in assay [1]; 22% in assay [2]; 0.1% in assay [3]; -12.1% in assay [4]; 0.15% in assay [5]; 0.65% in assay [6].

Regarding `COCC(N=CN1CCCc2ccccc2[C@@H]1CCCCl)C(C)(C)C` (stereo partly specified), the growth inhibition is -6.6% in assay [1]; 10.1% in assay [2]; 25.9% in assay [3]; 19.7% in assay [4]; 19.9% in assay [5]; 13.1% in assay [6].

As to `CC1(C)CC[C@]2(C(=O)O)[C@H](O)C[C@]3(C)C(=CC[C@@H]4[C@@]5(C)CC[C@H](OC6OC(C(=O)O)C(O)C(O)C6O)C(C)(C)[C@@H]5CC[C@]43C)[C@@H]2C1` (stereo partly specified), the growth inhibition in assay [1] is 93.8% (active); in assay [2], 95% (active); in assay [3] it was 94.3% (active); in assay [4], 92.7% (active); in assay [5], 93.9% (active); in assay [6] it was 93.7% (active).

Regarding `CCC1c2c(cc(=O)[nH]c2O)C(=O)N1C` (stereo unspecified), the growth inhibition is 9.5% in assay [1]; -4.75% in assay [2]; 3.95% in assay [3]; -9.15% in assay [4]; -0.8% in assay [5]; 0.55% in assay [6].

`CC1C(O)CC23COC(=O)C2=CCCC3C1(C)CCC1=CC(=O)OC1` (stereo unspecified): the growth inhibition in assay [1] was -8.6%; in assay [2], -38.9%; in assay [3] it was -26.2%; in assay [4], -7%; in assay [5], -42%; in assay [6], -20.9%.

Turning to `Cc1c(C(=O)O)[nH]c2c(Cl)ccc(C)c2c1=O`, the growth inhibition was -34.2% in assay [1]; -9.15% in assay [2]; 9.5% in assay [3]; -44.5% in assay [4]; 9.8% in assay [5]; 4.75% in assay [6].
